Source: PubChem BioAssay
Pf growth 48h: inhibits P. falciparum growth in the first generation, 48 h. P. falciparum luciferase growth in erythrocytes, 48 h. Potency, µM (top dose mostly 28.7 µM), for inactives: at the top dose activity change, negative = inhibition, actives largely listed as inhibitors. actives 5.9% (n = 310,000). AID 504832; also: potency is read from the fitted curve at half-maximal effect; % is scaled to controls: 0 for no effect and ±100 for the full control effect
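Growth was read as firefly luciferase luminescence after a 48 h, 37 C, 5% CO2 exposure of compounds to reporter-bearing P. falciparum cultures (0.1% parasitemia, 2% hematocrit final) in Albumax-supplemented RPMI 1640.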
NS1 inh: blocks influenza NS1 protein function | AID 2326 | Potency, µM (top dose mostly 46.1 µM), for inactives: at the highest dose activity, positive = more growth | actives 0.4% (n = 270,000); calls by dose curve; also: potency is read from the fitted curve at half-maximal effect; actives are rising curves; nearly all actives have a fitted effect of over 50% in size
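OD600 was taken as the measure of yeast growth restored by compound in an NS1-expressing S. cerevisiae strain. Cells had been washed out of glucose medium and diluted 1:100 into galactose -URA medium, pH 6.0.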
Sm TGR inh: S. mansoni TGR enzyme inhibition; Q962Y6; purified TGR, DTNB reduction, TNB absorbance 405 nm; Potency, µM (titrated, usually from 114 µM), for inactives: at the top dose activity change, negative = inhibition, hits mostly inhibitors; actives 3% (n = 360,000); AID 485364; also: potency is read from the fitted curve at half-maximal effect; % is scaled to controls: 0 for no effect and ±100 for the full control effect; nearly all actives have a fitted effect of over 60% in size
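Kinetic colorimetric format: TGR-catalysed, NADPH-driven DTNB reduction monitored via TNB absorbance. Enzyme dispensed at 20 nM; compound exposure 15 min at room temperature before reaction start.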
Shiga inhibitor: blocks Shiga toxin action in Vero cells. actives 9.2% (n = 290,000). inhibition, % at 38.7 µM. AID 2315. Vero cells, Shiga toxin protein synthesis inhibition reporter; in the data active = inhibition mostly above about 28%, no sharp cut-off; inactive = mostly below about 43%; also: 0% is about no effect
Cycloheximide cs: counter-screen hit for Shiga toxin inhibitors, cycloheximide; max response, %; actives 12% (n = 300,000); cell reporter, cycloheximide protein synthesis inhibition counterscreen; in the data active = max response mostly above about 13%, no sharp cut-off; inactive = mostly below about 14%; also: read at 38.3 µM for the half of the compounds with a filed dose; 0% is about no effect
Pf growth 96h: P. falciparum growth inhibition at 96 hours; Potency, µM (series often up to 28.7 µM), without a hit: at the top dose activity change, negative = inhibition, usual class: inhibitors; P. falciparum luciferase reporter growth, 96 h; actives 6.9% (n = 320,000); also: potency is read from the fitted curve at half-maximal effect; % is scaled to controls: 0 for no effect and ±100 for the full control effect
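Luminescence readout: decreased luciferase signal marks inhibited growth of reporter-expressing P. falciparum in infected red cells (2% hematocrit, 0.05% parasitemia final), exposed to compound two generations (96 h, 37 C, 5% CO2).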
Numbers without * were called inactive; ? = inconclusive; / = not tested or not shown. Sampled rows, rich in hits. Any-hit rate of the full collection: about 21%. Unless noted, calls follow the shape of the dose curve; as a rule, active = well fitted curve in the direction sought with a large enough effect; inconclusive = small, poorly fitted or top-dose-only effect, or another doubt; inactive = no such curve, though single readings can be large; an effect the other way counts as inactive or inconclusive.

SMILES | Pf growth 48h | NS1 inh | Sm TGR inh | Shiga inhibitor | Cycloheximide cs | Pf growth 96h
CC(C)CNC(=O)CSc1ccc(Cl)cc1 | / | -7.1% | -20.3% | 46.8 | 14.1* | 44.5%
CCCn1c(O)c2ccc(C(=O)N=NC(=O)c3cccnc3)cc2c1O | 38.8% | -2.2% | 0.7% | -26.4 | 0.7 | 74.8%
CSc1ccc(C(=O)C2CCCN(C(=O)c3nonc3C)C2)cc1 (centres undefined) | 14.7µM* | 0.0% | 13.5% | 12.2 | 11.3 | 28.6%
C=CCN(CC=C)C(=O)CCc1nnc(CCc2c[nH]c3ccccc23)o1 | -2.8% | -1.2% | / | 35.2 | 21.0* | 1.2%
O=C(c1ccc2c(=O)n3c(nc2c1)CCC3)N1CCN(S(=O)(=O)c2cccc(F)c2)CC1 | 11.7µM* | / | 1.6% | / | / | ?
CCOC(=O)CCC(=O)Nc1cccc([N+](=O)[O-])c1 | 12.8% | -2.8% | -17.1% | -1.7 | -2.5 | 19.0%
COc1cccc(CN2CCNC(=O)C2CC(=O)N(C)C2CCOCC2)c1 (centres undefined) | 19.3% | 0.5% | ? | -5.9 | 2.0 | -13.6%
Cc1cc2oc(C(=O)N(Cc3ccccc3F)C3CCS(=O)(=O)C3)c(C)c2cc1Cl (centres undefined) | / | / | 4.3% | / | / | /
COc1ccc(CCN(Cc2cc3cc(C)c(C)cc3nc2Cl)C(=O)C2CC2)cc1 | 7.2% | 1.7% | -20.0% | -19.1 | -2.3 | ?
CC1(c2ccc3noc(-c4cccc(F)c4)c3c2)OCCO1 | 221.7% | / | 10.4% | 11.0 | 10.2 | -23.9%
C=CCN(CC=C)S(=O)(=O)c1ccc(NC(=S)NC(=O)c2ccco2)cc1 | ? | 10.0% | ? | 34.3 | 4.9 | /
O=C(O)c1cccc(N2C(=O)/C(=C/c3ccc([N+](=O)[O-])cc3)C=C2c2ccccc2)c1 | -66.2% | / | 25.1µM* | 38.1* | 22.6* | ?
CN(Cc1ccccc1)S(=O)(=O)c1ccc(N2CCCC2=O)cc1 | ? | / | -8.7% | / | / | ?
Cc1cc(NC(=O)c2ccco2)ncc1NC(=O)CCc1ccccc1 | 7.0% | 0.1% | 27.8% | 33.4 | 28.0* | /
S=C(NC1CCCCC1)NN(c1ccccc1)c1ccccc1 | 11.7µM* | -8.5% | 1.8% | 13.2 | 13.2 | 2.94µM*
CCCCC(CCC(=O)O)(C(=O)OCC)c1csc(Nc2ccc(C)cc2)n1 (centres undefined) | -1.1% | 2.8% | -14.0% | 3.3 | 8.0 | 4.65µM*
COc1ccc(-c2noc(-c3ccccc3C(=O)Nc3cccnc3)n2)cc1OC | 10.4µM* | -32.9% | -5.8% | -0.1 | 6.9 | /
CCOc1cc(C2c3c(-c4ccccc4O)n[nH]c3C(=O)N2CCc2ccccc2)ccc1O (centres undefined) | / | / | -9.3% | / | / | /
Cc1cc2ccccn2c1C(=O)c1ccncc1 | 2.3% | -8.9% | 5.2% | -7.3 | -2.4 | ?
Cc1c(OCC(F)(F)F)ccnc1CSc1nc2ccccc2[nH]1 | ? | -10.8% | -3.9% | 132.0* | 53.5* | ?
O=C(c1ccco1)N1N=C(c2ccc(Br)cc2)CC1(O)C(F)(F)F (centres undefined) | -17.9% | -2.7% | -5.2% | -2.6 | -1.1 | ?
Cc1ccc(NC(=O)N2CCc3ccccc3C2)cc1 | / | -51.7% | 0.0% | 57.8* | 48.0* | 205.9%
Cc1ccc(NC(=O)c2ccc3c(O)c(S(=O)(=O)c4ccc(Cl)cc4)c(=O)[nH]c3c2)cc1 | / | / | 5.1% | / | / | /
O=C1/C(=C/c2ccc([N+](=O)[O-])cc2)C=C(c2ccccc2)N1c1ccccc1 | 9.3% | 18.9% | 0.0% | -5.3 | -2.9 | ?
O=[N+]([O-])c1ccc(Sc2cccc3cccnc23)cc1 | / | -5.9% | -7.5% | 64.7* | 25.6* | 0.4%
SMILES | Pf growth 48h | NS1 inh | Sm TGR inh | Shiga inhibitor | Cycloheximide cs | Pf growth 96h
CCC(C(=O)Oc1c(C(C)C)cccc1C(C)C)c1ccccc1 (centres undefined) | -14.0% | / | 4.8% | / | / | ?
Cc1ccc(-c2nc3ncccc3o2)cc1N | 100.9% | -4.9% | -7.8% | 62.1* | 48.9* | ?
O=C(O)c1ccc(N=Cc2c(O)ccc3ccccc23)cc1 | -9.9% | -1.7% | ? | / | 1.6 | ?
Cc1cccc2c1-c1sc(C(=O)N(C)c3cccc(Cl)c3)cc1CO2 | / | / | -3.5% | / | / | /
COc1ccc(-n2c(COc3cccc4ccccc34)nnc2SCC#N)cc1 | 13.1µM* | 11.4% | -6.5% | 13.8 | 1.4 | -12.5%
CCC(C)C(NC(=O)C(Cc1ccc(O)cc1)NC(=O)C(N)C(C)C)C(=O)NC(Cc1cnc[nH]1)C(=O)N1CCCC1C(=O)NC(Cc1ccccc1)C(=O)O (centres undefined) | / | / | / | 29.1 | -3.1 | /
COc1ccccc1N1CCN(C(=O)CCNS(=O)(=O)c2cc(Br)cnc2N)CC1 | ? | -23.2% | -1.7% | -2.9 | -3.6 | ?
CCC(CO)Oc1cc(NC(=O)c2ccc(C)cc2)c2ncn(C(C)C)c2c1 (centres undefined) | ? | / | -13.8% | / | / | -6.6%
COC(=O)c1ccc(OCC(=O)NC2CCCCCC2)cc1 | 2.1% | -26.3% | -17.1% | 39.5* | 25.2 | ?
CC(=O)c1ccc(Nc2cc(C)nc3nc(Cc4ccc(Cl)cc4)nn23)cc1 | / | / | -0.8% | / | / | /
O=c1c2ccccc2nc2n1CCS2(=O)=O | 10.3% | 0.9% | 22.4µM* | 19.8 | 1.1 | -4.8%
COCc1c(C(=O)NC2CCCCCC2)oc2ccccc12 | -18.1% | 1.5% | -0.5% | 62.3* | 21.9* | -7.8%
O=C(O)/C=C/C(=O)c1ccc(O)cc1 | ? | 5.5% | 3.16µM* | 27.1 | 1.4 | 0.928µM*
COc1ccc(OC)c(CCNC(=O)CCC(=O)N2CCOc3ccc(C)cc32)c1 | -0.3% | 7.5% | -4.0% | -2.8 | 0.9 | ?
Cc1ccc(OCC(=O)Nc2ccc(N3CCN(C(=O)c4ccco4)CC3)cc2)cc1C | -15.8% | 4.7% | 19.1% | 21.6 | -5.5 | 35.0%
CC(C)c1ccc(OCC(=O)NC(C)c2ccccc2)cc1 (centres undefined) | 20.1% | -8.5% | -3.4% | -1.1 | 10.4 | 13.1µM*
Cc1cccc(NC(=O)c2sc3nc4c(cc3c2N)CCCCCC4)c1C | / | / | 7.1% | / | / | /
COc1ccc(-c2cnc(N)n2C)cc1 | 2.8% | 0.3% | 1.7% | 10.0 | 1.8 | ?
CC(CC(=O)NCc1ccc(Cl)cc1)CC1=NS(=O)(=O)c2ccccc2N1 (centres undefined) | / | / | 0.6% | / | / | /
C/C(C=O)=C/c1ccccc1 | 44.0% | / | -4.7% | / | / | 28.1%
CC(Oc1ccc(F)cc1)C(=O)N1CCC(c2nc3ccccc3s2)CC1 (centres undefined) | / | / | -2.0% | / | / | /
